PV pol inh = poliovirus RNA polymerase inhibition; P03300; poliovirus polymerase elongation, fluorescence polarization; hits give low values; % elongation, % (compound at 16.7 µg/mL); 0.66% of 150,000 active; in the data active = % elongation below about 90%
MenB inh = blocks the Mycobacterium tuberculosis MenB enzyme. P9WNP5. MenB enzyme assay, absorbance read-out. inhibition, % (no concentration beside the values). 0.43% of 100,000 active; in the data active = inhibition above about 21%, passing the limit was not always enough
AID504770 = E. coli YBA685 growth inhibition, screen for V. cholerae RctB inhibitors | E. coli YBA685 rctB-dependent plasmid, OD600 growth, 3 h; hits give low values | z-score (test concentration not listed) | 0.27% of 130,000 active | AID 504770; in the data active = z-score below about -2, passing the limit was not always enough
Mtb MbtI inh = MbtI salicylate synthase inhibition. purified MbtI enzyme, fluorescence intensity read-out. inhibition, % (no concentration beside the values). 0.89% of 100,000 active; in the data active = inhibition mostly above about 56%, no sharp cut-off; inactive = mostly below about 77%
Target sequence (P9WFX0 whole entry, looked up): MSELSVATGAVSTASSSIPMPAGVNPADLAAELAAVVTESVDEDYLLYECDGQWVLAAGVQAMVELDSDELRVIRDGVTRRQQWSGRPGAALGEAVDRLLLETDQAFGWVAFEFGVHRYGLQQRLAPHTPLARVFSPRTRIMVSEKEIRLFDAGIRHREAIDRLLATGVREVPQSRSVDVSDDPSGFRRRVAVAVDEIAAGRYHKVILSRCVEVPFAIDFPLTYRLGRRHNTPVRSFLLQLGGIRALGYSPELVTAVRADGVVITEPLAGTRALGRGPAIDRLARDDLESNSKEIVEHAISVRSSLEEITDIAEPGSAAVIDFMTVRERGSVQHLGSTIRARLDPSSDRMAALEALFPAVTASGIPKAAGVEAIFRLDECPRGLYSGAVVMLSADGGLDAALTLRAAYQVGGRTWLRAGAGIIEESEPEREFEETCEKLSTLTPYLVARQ
Numbers stand for hits; n = inactive; x = no result given; ! = not confirmed by another sample. A selection: hits, their analogues and other compounds. The true share with any hit is near 1.4%.

SMILES | PV pol inh | MenB inh | AID504770 | Mtb MbtI inh
CCC1CCCCN1C(=O)c1cc2ccccc2oc1=O (stereo not drawn) | 59 | n | n | x
COc1cc(C)nc(NC(=O)NS(=O)(=O)c2ccccc2NC(=O)C(F)(F)F)n1 | n | n | n | x
CCC1(C)NC(=O)N(/N=C/c2c(C)nn(Cc3c(Cl)cccc3Cl)c2SCC(=O)O)C1=O (stereo not drawn) | n | n | n | n
Cc1nnc(COC(=O)c2cccc(S(=O)(=O)N3CCCCC3C)c2)o1 (stereo not drawn) | n | n | n | n
Oc1ccc(Cl)cc1-c1csnn1 | n | n | -2.2 | n
CCSc1cc(C)c(C#N)c2nc3ccccc3n12 | n | n | n | n
FC(F)(F)c1cc(Cl)c2nc(CSc3ncccn3)cn2c1 | n | x | n | n
Cc1ccc(Sc2c(N)n(C)c(=O)[nH]c2=O)cc1 | n | n | n | n
CC1=CC(=O)c2ccccc2C1=O | n | n | n | n
O=C(NCCc1ccccn1)C(F)(F)C1(F)OC(F)(F)C(F)(F)C1(F)F (stereo not drawn) | n | n | n | n
Cc1cc(C(=O)N=c2sccn2Cc2ccc(Cl)cc2Cl)on1 | n | n | n | n
Cc1ccc(C)n1-c1cccc(C(=O)O)c1 | 34 | n | n | x
O=C(O)C1CC1c1ccccc1 (stereo not drawn) | n | n | n | n
CCOC(=O)c1c(NC(=O)c2noc3c2CC(C(C)(C)C)CC3)sc2c1CCCC2 (stereo not drawn) | 76.0 | x | x | x
CC1(C)CC(=O)C2=C(C1)N=C1c3ccccc3C(=O)C1C2c1ccc(O)c(O)c1 (stereo not drawn) | x | x | n | 85
c1coc(CNc2nc(C34CC5CC(CC(C5)C3)C4)cs2)c1 | n | n | n | 59.3
N#CC1=C(SCc2ccccc2)SC(c2ccccc2O)NC1=O (stereo not drawn) | n | n | -3.4 | n
O=C(N=Nc1c(O)[nH]c2cc3c(cc12)OCCCO3)C1CCCCC1 | n | n | n | n
N#CCn1c(C[S+]=C=N)nc2ccccc2c1=O | n | n | n | 84
Cc1cccc(C(=O)OCC(=O)NC2CCCCCC2)c1O | n | x | n | n
CCC(C)(C(=O)Nc1cccc(C)c1)N1CCC1=O (stereo not drawn) | n | n | n | x
CC(C)(C)Cc1cc(N)on1 | n | n | -2.05 | n
O=C(c1cccs1)c1no[n+]([O-])c1C(=O)c1cccs1 | n | n | -6.5 | n
COc1ccccc1NC(=O)C(C)O/N=C/c1ccccc1 (stereo not drawn) | n | n | n | n
Cc1nc2ccccc2c2oc(C(=O)NCCN3CCCCCC3)cc12 | x | x | n | x
SMILES | PV pol inh | MenB inh | AID504770 | Mtb MbtI inh
COc1cccc(/C=C2/SC(=Nc3ccccc3)N(CCc3ccccc3)C2=O)c1O | n | n | n | n
COC(=O)C1=C(C)NC(C)=C(C(=O)OC)C1c1ccccc1 | x | x | n | x
CCS(=O)c1ccccc1C(=O)NCc1ccc(F)cc1 (stereo not drawn) | n | n | n | 86
O=C1C=CC(=O)N1c1ccccc1 | n | n | -7.05 | 99.0
Oc1c(Cl)cc(Cl)c2cccnc12 | n | n | n | n
O=C(Cn1[nH]c(=O)c2ccccc2c1=O)NCC(c1ccco1)N1CCCC1 (stereo not drawn) | n | n | n | n
CCn1cc(C(=O)O)c(=O)c2cc(F)c(N3CCNCC3)cc21 | n | n | -4.65 | n
CCCN(CCC)CCNC(=O)c1cc2c(-c3ccc(Cl)cc3)nn(C)c2s1 | n | x | x | x
NNC(=O)CSc1c(-c2cccs2)[nH]c2ccccc12 | n | 38 | n | n
COc1cc2c(cc1OC)C(C)N(C(=O)CN1C(=O)CCc3ccccc31)CC2 (stereo not drawn) | n | n | -2.9 | n
CCc1ccc(C2=Nn3c(nnc3-c3cccc(S(=O)(=O)N(CC)CC)c3)SC2)cc1 | n | n | n | n
O=C(NCC1CCCO1)c1ccccc1NC(=O)C1CC1 (stereo not drawn) | n | n | n | n
Cc1cc(C)c(C)c(S(=O)O)c1C | 83 | n | n | n
CCn1c(=S)[nH]c2ccccc21 | n | n | n | n
O=C(NCc1ccco1)c1ccccc1NS(=O)(=O)c1ccc(F)cc1 | n | n | n | n
Cc1ccc2occ(CC(=O)N(Cc3ccccc3Cl)C3CCS(=O)(=O)C3)c2c1 (stereo not drawn) | -14 | x | x | x
O=C(O)CCN1C(=O)/C(=C/c2ccccn2)SC1=S | n | n | n | 74
CCC(C)[C@@H](CO[C@@H](Cc1ccccc1)C(=O)N[C@@H](CCS(C)(=O)=O)C(=O)OC(C)C)NC[C@@H](N)CS (stereo partly drawn) | n | n | x | 67
CCOC(=O)c1c(NC(=O)c2cc(CC(C)C)on2)sc(C(C)=O)c1C | 81.0 | x | x | x
O=C1C2C3CC4C5C3C1C5C(F)(F)C42 (stereo not drawn) | n | n | n | n
Cc1sc(NC(=O)Cn2nc(C(F)(F)F)cc2C)c(C(N)=O)c1C | 68.0 | n | n | x
CCS(=O)(=O)c1ccc2oc(=O)c(/C=C(\O)C(C)(C)C)nc2c1 | n | 55 | n | n
CCOC(=O)CN1CSC2=C(C#N)C(c3ccc(OC)cc3)CC(=O)N2C1 (stereo not drawn) | n | n | n | n
CCOc1ccccc1NC(=O)C1CCCN(S(=O)(=O)c2c(C)[nH]c(=O)[nH]c2=O)C1 (stereo not drawn) | n | x | x | x
CCOC(=O)CCn1cc(/C=C(\C#N)C(N)=S)c(-c2ccccc2)n1 | 89 | n | n | n
SMILES | PV pol inh | MenB inh | AID504770 | Mtb MbtI inh
COc1ccc(C(=O)OCC(=O)c2ccc3[nH]c(=O)[nH]c3c2)c(OC)c1 | 88.0 | n | n | n
Cc1ccc(-c2cn3c(=S)[nH]nc3s2)cc1 | n | n | n | 98
CCc1ccc(NC(=O)C(C)n2nnc3sc(-c4ccccc4)cc3c2=O)cc1 (stereo not drawn) | 79 | x | x | x
NNc1nnc(-c2ccccc2)c(-c2ccccc2)n1 | n | n | n | 73
O=c1[nH][nH]c(=S)n1C1CC1 | n | 38! | n | 71
CC1CCc2nc(SC3CC(=O)C4OCC3O4)nc(C(F)(F)F)c2C1 (stereo not drawn) | n | n | n | x
Cc1ccc(C(CNC(=O)COc2ccccc2)N2CCN(C)CC2)cc1 (stereo not drawn) | n | n | n | n
Oc1ccccc1C(=S)N1CCN(C(=S)c2ccccc2O)CC1 | n | n | n | 93.7
O=C(NCc1ccccc1)N1CCN(C(c2ccc(F)cc2)c2ccc(F)cc2)CC1 | n | n | -2.85 | n
O=C(OCc1csc(-c2ccccc2)n1)C1Cc2ccccc2CN1S(=O)(=O)c1cccs1 (stereo not drawn) | n | n | n | n
Cc1sc(NC(=O)C2CC2)c(C#N)c1C | n | n | n | 90
CCOC(=O)c1c(NC(=O)COc2cccc(C(F)(F)F)c2)sc2c1CCCCC2 | 90 | x | x | x
CCN1CCCC1CNCc1ccccn1 (stereo not drawn) | n | n | n | n
O=C(Nc1nc(-c2ccccc2)cs1)C1CCC1 | n | n | n | n
O=C1CCCC1Sc1nnnn1-c1ccccc1 (stereo not drawn) | n | n | n | n
CC(C)(C)SCCC(=O)N1CCN(c2ncc(C(F)(F)F)cc2Cl)CC1 | x | x | n | x
O=C(O)CSCC(=O)Nc1cccc2ccccc12 | n | 36 | n | n
COC(=O)Nc1sc2c(c1C(=O)OC)CCC2 | n | n | n | n
CCC(C)c1ccc(-n2c(=O)c3ccccc3n3c(SCC(=O)NC)nnc23)cc1 (stereo not drawn) | n | n | n | n
O=C1c2ccccc2C(=O)c2c1oc1c3c(ccc21)OCN(CCCn1ccnc1)C3 | 84 | n | n | n
O=C(/C=C(\O)c1ccccc1)C(F)(F)C(F)F | n | n | -3.5 | n
C=CCN1C(=O)/C(=C\c2ccc(O)c(Br)c2)C(=O)NC1=S | n | n | n | n
CCOC(=O)c1cc(C(=O)O)nn1C | n | 28.3 | n | n

From PubChem BioAssay
